DAT uptake mod = changed human dopamine transporter uptake under cocaine IC80. B-score at 10 µM. AID 449768. 110,000 tested, 1.3% active. LLC-PK1 hDAT cells, [14C]-dopamine uptake with cocaine IC80; actives deviate in either direction;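 active = Z score or B-score, a plate-position-corrected score, falls beyond the plate's 99.7% confidence bounds, in either direction; inactive = both scores lie inside the 99.7% bounds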
Target sequence (Q01959 whole entry, looked up): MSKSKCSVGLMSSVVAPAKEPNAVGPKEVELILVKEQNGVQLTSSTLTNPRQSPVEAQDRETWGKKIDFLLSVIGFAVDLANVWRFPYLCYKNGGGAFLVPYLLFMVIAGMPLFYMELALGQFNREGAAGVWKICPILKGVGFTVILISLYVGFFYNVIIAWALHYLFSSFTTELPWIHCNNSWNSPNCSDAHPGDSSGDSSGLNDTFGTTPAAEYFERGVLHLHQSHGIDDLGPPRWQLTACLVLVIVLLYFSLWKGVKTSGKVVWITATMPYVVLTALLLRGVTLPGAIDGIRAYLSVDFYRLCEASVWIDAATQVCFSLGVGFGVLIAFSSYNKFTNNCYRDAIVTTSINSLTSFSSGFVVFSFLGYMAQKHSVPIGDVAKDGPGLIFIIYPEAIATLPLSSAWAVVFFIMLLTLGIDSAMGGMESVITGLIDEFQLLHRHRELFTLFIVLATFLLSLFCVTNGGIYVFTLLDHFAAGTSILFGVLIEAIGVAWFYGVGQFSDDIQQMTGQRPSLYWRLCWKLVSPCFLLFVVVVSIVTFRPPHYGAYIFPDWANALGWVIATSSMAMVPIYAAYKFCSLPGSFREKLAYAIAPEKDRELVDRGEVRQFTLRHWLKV
PostGolgi yeast = growth inhibition of a yeast mutant, post-Golgi transport screen. post-Golgi transport phenotypic cell assay. inhibition, % at 10 µM. 98,000 tested, 0.9% active. AID 739;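 note: yeast cells grown in 1536-well plates; yeast grown about 18 h at 30C before absorbance read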
PLAP activator = human PLAP activation | P05187 | purified PLAP enzyme, luminescent substrate read-out; stronger effect = higher value | activation fold at 20 µM | 96,000 tested, 1.2% active; in the data active = activation fold above about 2
Cav32 inh = blocks human Cav3.2 T-type calcium channel | B-score at 10 µM | Cav3.2-expressing cells, Fluo-4 calcium fluorescence FDSS; stronger effect = lower value | 100,000 tested, 4% active | AID 449739 | O95180;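 active = single-dose well whose peak fluorescence ratio is a statistical outlier from its plate by either plate-standardised score or position-corrected B-score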
PostGolgi ctrl = yeast control strain growth, post-Golgi counter-screen. AID 738. 98,000 tested, 5% active. efflux-deficient yeast background strain, growth absorbance A615, 16 h. inhibition, % at 10 µM
Each line names hits and unclear results; the compound was inactive in the other large screens. A selection: hits, their analogues and other compounds. The true share with any hit is near 9.6%. Cut-off read from the data, not from the text of the source, unless noted: active = inhibition above about 30%; inactive = the rest.

CCn1ncc(/C=N/NC(=O)c2ccc3c(c2)OCO3)c1C	PostGolgi ctrl 32.8
CCN(CC)S(=O)(=O)c1ccc(NC(=O)C(C)N(c2ccccc2)S(C)(=O)=O)cc1 (stereo not given)	DAT uptake mod 2.5 (no result: PostGolgi yeast, PLAP activator, PostGolgi ctrl)
CCOC(=O)c1cc(C#N)c(Oc2ccccc2OC)nc1-c1ccccc1	none
O=C(NCCN1CCCC1)C1(S(=O)(=O)c2ccc(Cl)cc2)CC1	PostGolgi ctrl 38
CCCCn1nc2cc(C(=O)NCc3ccccc3)ccc2c1OCC	none
O=C(NCCc1csc(-c2cccnc2)n1)c1cccs1	none (no result: DAT uptake mod, PLAP activator, Cav32 inh)
Cc1cc(C)nc(SCc2nc(N)nc(-c3ccccc3O)n2)n1	none
COc1ccc(-c2c[n+]3c4n2CCCCC4=C(c2ccccc2)C3)cc1	none
C/C(=N\NC(=O)c1c[nH]c2ccccc12)c1ccc(C)o1	PLAP activator 2.6
CC(C)C(=O)NC(=S)Nc1ccc(S(=O)(=O)N(C)Cc2ccccc2)cc1	Cav32 inh -5.7
COC(=O)C1CC(O)CN1C(=O)c1ccco1 (stereo not given)	PostGolgi ctrl 34
CCOc1cc(CNc2ccc3c(c2)OCCO3)cc(Br)c1OCC	none (no result: PostGolgi yeast)
COc1ccc(CN=Cc2c(C(F)(F)F)[nH][nH]c2=O)cc1	none
O=C(NCC(=O)N1CCCCC1)c1ccc(Cl)cc1Cl	none
O=C(c1cccnc1)N1CCN(c2c(Cl)cccc2[N+](=O)[O-])CC1	none
CC12CN(S(=O)(=O)c3ccccc3)CC(C)(CN(S(=O)(=O)c3ccccc3)C1)C2	none
CCOC(=O)Cc1[nH]nc2c1C(c1ccoc1)C(C#N)=C(N)O2 (stereo not given)	none
CC(C)CCn1c(SCC(=O)OCn2nnc3ccccc3c2=O)nc2ccccc2c1=O	none
CCc1ccccc1NC(=O)c1ccoc1C	PostGolgi ctrl 37
N=c1c2c(-c3ccccc3)c(-c3ccccc3)oc2ncn1CCN1CCOCC1	PostGolgi ctrl 72
N#CCSc1nc2scc(-c3cccs3)c2c(=O)n1CCc1ccccc1	PostGolgi ctrl 32.0
N#CCCn1c2ccccc2c2nc3ccccc3nc21	none
C/C(N)=C(/C#N)C(=O)CSc1nc2cc(Cl)ccc2s1	PostGolgi ctrl 44
CC(c1ccccc1)C1C(C#N)=C(N)SC(N)=C1C#N (stereo not given)	Cav32 inh -5.03
c1csc(-c2csc3nc(CN4CCOCC4)nc(NCc4ccc5c(c4)OCO5)c23)c1	Cav32 inh -7.61 (no result: DAT uptake mod)
O=C(NCc1ccccc1)C(=O)NCC1OCCN1S(=O)(=O)c1ccc2c(c1)OCCO2 (stereo not given)	none (no result: PostGolgi yeast, PLAP activator, PostGolgi ctrl)
C=C(C)C(=O)N1CC2(CC(c3cccc(NC(=O)/C(C)=C\C)c3)=NO2)C[C@H]1C(N)=O (stereo not given in full)	none (no result: PostGolgi yeast, PLAP activator, PostGolgi ctrl)
O=C(Nc1ccc(-c2noc(-c3cccs3)n2)cc1)c1cccnc1	none (no result: PLAP activator)
Cc1ccc(NCc2nnc(SCCN3CCCCC3)n2CC2CCCO2)c(C)c1 (stereo not given)	none
CCOC(=O)C1=C(CSc2nc(-c3ccccc3)ccc2C#N)OC(N)=C(C#N)C1c1ccccc1 (stereo not given)	none (no result: Cav32 inh)
Cc1ccc(C(=O)COC(=O)C2C3C=CC(C3)C2C(=O)OCC(=O)c2ccc(C)c(C)c2)cc1C (stereo not given)	Cav32 inh -5.08
CC(=O)C1=C(C)NC(SCC(N)=O)=C(C#N)C1c1cccs1 (stereo not given)	none
Nc1nc(-c2ccccc2)cn1N	none
COc1ccc(/C=N/OCC(=O)N2CC3(C)CC2CC(C)(C)C3)cc1 (stereo not given)	DAT uptake mod 3.7
NC(=O)c1ccc(C(F)(F)F)n(Cc2ccccc2Cl)c1=O	PostGolgi ctrl 44
Cc1ccc(C)c(N(CC(=O)Nc2cc(Cl)ccc2Oc2ccccc2)S(C)(=O)=O)c1	none (no result: Cav32 inh)
[O-][n+]1c2ccc3nonc3c2nn1-c1ccccc1Cl	none (no result: DAT uptake mod, Cav32 inh)
Cc1nn(-c2ccccc2)c(C)c1/C=N\N1CCN(c2ccc(Cl)cc2)CC1	PostGolgi yeast 66, PostGolgi ctrl 47
CCCCn1c(CNC(=O)C(C)(C)C)nc2ccccc21	none (no result: PLAP activator)
Cc1ccc(C)c(S(=O)(=O)C(C#N)c2nc3ccccc3nc2N2CCCC2)c1 (stereo not given)	none
CCCOc1ccc(C2/C(=C(\O)c3c(C)[nH]c(C(=O)OC)c3C)C(=O)C(=O)N2CCN(C)C)cc1 (stereo not given)	PostGolgi ctrl 32
O=C(Cn1c(=O)oc2ccccc21)N1CCN(c2ccccc2)CC1	PostGolgi ctrl 31
Cc1ccc(S(=O)(=O)N2CCN(C(=O)CN3CCOCC3)C2c2ccccc2)cc1 (stereo not given)	none
O=C(OCn1ncc(Cl)c(Cl)c1=O)c1ccccc1Cl	PostGolgi yeast 79.3
CSc1ccc(CNc2ccc(Cl)cc2)cc1	none
CCOC(=O)C1=C(CSc2nc3c(cc2C#N)CCC3)OC(N)=C(C#N)C1c1ccccc1 (stereo not given)	Cav32 inh -5.1 (no result: PLAP activator)
Cc1ccc(C)c(NC(=S)NNC(=O)c2csc3c2CCCC3)c1	Cav32 inh -5.31
CCCn1c2ccccc2c2nnc(SCC(=O)OCC)nc21	PostGolgi ctrl 39
COc1cc2c(cc1OC)CN(Cc1ccc(C)s1)CC2	PostGolgi ctrl 43
CCCCOc1ccc(S(=O)(=O)Nc2cc(OC)ccc2OC)cc1	PostGolgi ctrl 51
CN(C)S(=O)(=O)N(CC(=O)Nc1ccccc1)c1ccccc1	none (no result: PostGolgi yeast, PLAP activator, PostGolgi ctrl)
Cc1cccc(N2CCN(C(=O)c3ccc(CS(=O)(=O)c4ccccc4C)o3)CC2C)c1 (stereo not given)	Cav32 inh -5.7
O=C(NCCc1ccccc1)C1(c2ccccc2)CC1(Cl)Cl (stereo not given)	PostGolgi ctrl 39.0
Cc1cccc2cc3c(NC(=O)CC(C)C)nn(C)c3nc12	none
O=S(=O)(NC1CC2CCC1C2)c1ccc(Br)s1 (stereo not given)	PostGolgi yeast 90, Cav32 inh -4.9, PostGolgi ctrl 91
O=C(NNC1=C(C(=O)C(F)(F)F)CCC1)c1ccc(Cl)cc1	none
CCN1C(=O)CC(N2CCC(C(=O)OC)CC2)C1=O (stereo not given)	PostGolgi ctrl 31.9
CCN(CC)C(=O)CSc1nc2c(sc(=S)n2CC)c(=O)n1-c1ccccc1	none
COCCOC(=O)c1c(C)oc2ccc(OC(=O)c3c(OC)cccc3OC)cc12	none
Cc1ccc2nc(N/N=C\c3ccc([N+](=O)[O-])o3)nc(-c3ccccc3)c2c1	PostGolgi yeast 107.6, PostGolgi ctrl 98.7 (no result: DAT uptake mod, Cav32 inh)
Cc1ccc(-c2nc3cc(NC(=O)C(C)C)ccc3o2)cc1	PLAP activator 2.5
O=C(CCn1c(=O)oc2ccccc21)N1CCN(C(c2ccccc2)c2ccccc2)CC1	PostGolgi ctrl 36 (no result: DAT uptake mod, Cav32 inh)
C[C@@H](O)C1NC(=O)[C@H](CCCCN)NC(=O)c2cc([N+](=O)[O-])cc(I)c2OCC[C@@H](C(N)=O)NC1=O (stereo not given in full)	none (no result: PostGolgi yeast, PLAP activator, PostGolgi ctrl)
N#Cc1ccccc1NC(=O)Nc1cccs1	none
CCc1ccc(-c2nc(CN3CCC(C(=O)NCc4ccccc4OC)CC3)c(C)o2)cc1	Cav32 inh -8.6 (no result: PLAP activator)
O=C(NCc1ccco1)C(c1ccccc1)N(Cc1cccnc1)C(=O)Cn1nnc2ccccc21 (stereo not given)	none
C=CCn1c(N)c(C(=O)Nc2cccc(C)c2)c2nc3ccccc3nc21	PostGolgi ctrl 35
CCOC(=O)c1cccc(NC(=O)CSc2nnc(CNc3ccc(C)cc3)n2CC)c1	Cav32 inh -4.1
CCC(C)N1C(=O)/C(=C/c2c(NCCCOC(C)C)nc3c(C)cccn3c2=O)SC1=S (stereo not given)	Cav32 inh -5.1
